# Assay results taken from PubChem BioAssay AID1159580 (chemical genetic matrix, 2015).
# Where “and” joins values, the source holds several entries; their conditions need not be identical. Identical values can stand only once. The whole screen tested about 5,500 compounds, of which about 2,000 (36%) were called active. Not shown: some 18% with an inconclusive outcome. This is one part of the list. Unmarked numbers belong to inactive results. No stated cut-off is given here; in the data, active means normalized growth mostly below about 0.91 (no sharp cut-off); inconclusive means no clear call, values can overlap the other calls; inactive means mostly above about 0.92.
# Assay: chemical genetic growth profiling, strain panel (AID 1159580);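 further: tested at 20 µM; growth read once vehicle control cultures reached saturation at 30 °C; 1 = growth at the plate median or of vehicle wells; lower values mean less growth of the strain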
# Details: S. cerevisiae deletion strains, growth OD
smiles,measurement,setting,value
Cc1cc(O)c2c(c1)C(=O)c1cccc(O)c1C2=O,normalized growth,"locus YAL013W, strain DEP1, hits give low values",0.971
same,normalized growth,"locus YAL021C, strain ccr4, hits give low values",0.991
same,normalized growth,"locus YAL026C, strain drs2, hits give low values",0.974
same,normalized growth,"locus YAL030W, strain snc1, hits give low values",1
same,normalized growth,"locus YBL061C, strain skt5, hits give low values",0.999
same,normalized growth,"locus YBR009C, strain hhf1, hits give low values",0.98
same,normalized growth,"locus YBR021W, strain FUR4, hits give low values",1.05
same,normalized growth,"locus YBR023C, strain chs3, hits give low values",1.01
same,normalized growth,"locus YBR171W, strain sec66, hits give low values",0.996
same,normalized growth,"locus YBR229C, strain ROT2, hits give low values",0.996
same,normalized growth,"locus YBR231C, strain swc5, hits give low values",0.967
same,normalized growth,"locus YBR279W, strain paf1, hits give low values",1
same,normalized growth,"locus YCL011C, strain gbp2, hits give low values",1
same,normalized growth,"locus YCL016C, strain dcc1, hits give low values",1
same,normalized growth,"locus YCL029C, strain bik1, hits give low values",0.992
same,normalized growth,"locus YCL061C, strain MRC1, hits give low values",1
same,normalized growth,"locus YCL069W, strain vba3, hits give low values",1
same,normalized growth,"locus YCR088W, strain abp1, hits give low values",1
same,normalized growth,"locus YDL005C, strain med2, hits give low values",1.01
same,normalized growth,"locus YDL035C, strain GPR1, hits give low values",0.975
same,normalized growth,"locus YDL040C, strain nat1, hits give low values",0.985
same,normalized growth,"locus YDL074C, strain BRE1, hits give low values",0.935
same,normalized growth,"locus YDL101C, strain DUN1, hits give low values",0.997
same,normalized growth,"locus YDL185W, strain tfp1, hits give low values",0.987
same,normalized growth,"locus YDL192W, strain arf1, hits give low values",0.967
same,normalized growth,"locus YDR001C, strain nth1, hits give low values",0.998
same,normalized growth,"locus YDR069C, strain doa4, hits give low values",0.99
same,normalized growth,"locus YDR101C, strain arx1, hits give low values",0.975
same,normalized growth,"locus YDR137W, strain rgp1, hits give low values",0.791 (active)
same,normalized growth,"locus YDR159W, strain sac3, hits give low values",1
same,normalized growth,"locus YDR162C, strain NBP2, hits give low values",0.969
same,normalized growth,"locus YDR195W, strain ref2",1.18 [resistant] (active)
same,normalized growth,"locus YDR297W, strain sur2, hits give low values",0.999
same,normalized growth,"locus YDR318W, strain mcm21, hits give low values",0.989
same,normalized growth,"locus YDR334W, strain swr1, hits give low values",0.993
same,normalized growth,"locus YDR335W, strain msn5, hits give low values",0.989
same,normalized growth,"locus YDR388W, hits give low values",0.994
same,normalized growth,"locus YDR392W, strain spt3, hits give low values",0.82
same,normalized growth,"locus YDR502C, strain sam2, hits give low values",1.01
same,normalized growth,"locus YEL003W, strain gim4, hits give low values",0.988
same,normalized growth,"locus YEL037C, strain rad23, hits give low values",0.982
same,normalized growth,"locus YEL061C, strain CIN8 (second series), hits give low values",0.99
same,normalized growth,"locus YEL061C, strain CIN8, hits give low values",0.993
same,normalized growth,"locus YER015W, strain faa2, hits give low values",1.01
same,normalized growth,"locus YER016W, strain bim1, hits give low values",1
same,normalized growth,"locus YER110C, hits give low values",1
same,normalized growth,"locus YER111C, strain swi4, hits give low values",1
same,normalized growth,"locus YER155C, strain BEM2 (second series), hits give low values",0.985
same,normalized growth,"locus YER155C, strain BEM2, hits give low values",1.01
same,normalized growth,"locus YER167W, strain BCK2, hits give low values",0.995
same,normalized growth,"locus YFR010W, strain ubp6, hits give low values",0.971
same,normalized growth,"locus YGL078C, strain dbp3, hits give low values",1.02
same,normalized growth,"locus YGL086W, strain mad1, hits give low values",0.965
same,normalized growth,"locus YGL167C, strain pmr1, hits give low values",0.987
same,normalized growth,"locus YGL173C, strain kem1, hits give low values",1
same,normalized growth,"locus YGL227W, strain vid30, hits give low values",1.01
same,normalized growth,"locus YGL240W, strain doc1, hits give low values",0.963
same,normalized growth,"locus YGL248W, strain PDE1, hits give low values",0.981
same,normalized growth,"locus YGL253W, strain hxk2, hits give low values",0.985
same,normalized growth,"locus YGR078C, strain PAC10, hits give low values",0.964
same,normalized growth,"locus YGR135W, strain pre9, hits give low values",1.01
same,normalized growth,"locus YGR252W, strain gcn5, hits give low values",1.03
same,normalized growth,"locus YHR013C, strain ard1, hits give low values",1
same,normalized growth,"locus YHR027C, strain rpn1, hits give low values",0.998
same,normalized growth,"locus YHR030C, strain SLT2, hits give low values",0.981 and 1.02
same,normalized growth,"locus YHR079C, strain IRE1 (second series), hits give low values",0.995
same,normalized growth,"locus YHR079C, strain IRE1, hits give low values",1.06
same,normalized growth,"locus YHR094C, strain hxt1, hits give low values",1.01
same,normalized growth,"locus YHR129C, strain ARP1, hits give low values",1
same,normalized growth,"locus YHR142W, strain chs7, hits give low values",0.964
same,normalized growth,"locus YHR200W, strain rpn10, hits give low values",0.994
same,normalized growth,"locus YIL066C, strain RNR3, hits give low values",0.991
same,normalized growth,"locus YIL073C, strain SPO22, hits give low values",0.935
same,normalized growth,"locus YIL125W, strain kgd1, hits give low values",1
same,normalized growth,"locus YIR030C, strain dcg1, hits give low values",1.01
same,normalized growth,"locus YJL092W, strain hpr5, hits give low values",1.01
same,normalized growth,"locus YJL095W, strain BCK1 (second series), hits give low values",0.999
same,normalized growth,"locus YJL095W, strain BCK1, hits give low values",0.914 and 1.05
same,normalized growth,"locus YJL115W, strain asf1, hits give low values",0.996
same,normalized growth,"locus YJL129C, strain trk1, hits give low values",1.01
same,normalized growth,"locus YJL134W, strain LCB3, hits give low values",1
same,normalized growth,"locus YJL154C, strain vps35, hits give low values",0.997
same,normalized growth,"locus YJL164C, strain tpk1, hits give low values",0.996
same,normalized growth,"locus YJL166W, strain qcr8, hits give low values",0.983
same,normalized growth,"locus YJL168C, strain set2, hits give low values",1
same,normalized growth,"locus YJL187C, strain SWE1 (second series), hits give low values",0.954
same,normalized growth,"locus YJL187C, strain SWE1, hits give low values",0.995
same,normalized growth,"locus YJR043C, strain POL32, hits give low values",0.977
same,normalized growth,"locus YJR066W, strain TOR1, hits give low values",0.979
same,normalized growth,"locus YKL009W, strain mrt4, hits give low values",1.02
same,normalized growth,"locus YKL068W, hits give low values",1.02
same,normalized growth,"locus YKL085W, strain MDH1 (second series), hits give low values",1.01
same,normalized growth,"locus YKL085W, strain MDH1, hits give low values",1.01
same,normalized growth,"locus YKL160W, strain elf1, hits give low values",0.995
same,normalized growth,"locus YKL190W, strain CNB1, hits give low values",0.991
same,normalized growth,"locus YKR001C, strain vps1, hits give low values",0.928
same,normalized growth,"locus YKR026C, strain gcn3, hits give low values",1.02
same,normalized growth,"locus YKR091W, strain srl3, hits give low values",1
same,normalized growth,"locus YLL001W, strain dnm1, hits give low values",1.01
same,normalized growth,"locus YLL026W, hits give low values",1
same,normalized growth,"locus YLL041C, strain sdh2, hits give low values",1.01
same,normalized growth,"locus YLR027C, strain aat2, hits give low values",1.01
same,normalized growth,"locus YLR039C, strain RIC1, hits give low values",0.818
same,normalized growth,"locus YLR058C, strain SHM2, hits give low values",0.972
same,normalized growth,"locus YLR102C, strain apc9, hits give low values",1.01
same,normalized growth,"locus YLR113W, strain HOG1, hits give low values",1.07
same,normalized growth,"locus YLR221C, strain rsa3, hits give low values",1.01
same,normalized growth,"locus YLR258W, strain gsy2, hits give low values",0.991
same,normalized growth,"locus YLR262C, strain YPT6 (second series), hits give low values",0.857 (active)
same,normalized growth,"locus YLR268W, strain sec22, hits give low values",0.933
same,normalized growth,"locus YLR320W, strain mms22, hits give low values",0.949
same,normalized growth,"locus YLR330W, strain CHS5, hits give low values",0.986
same,normalized growth,"locus YLR342W, strain FKS1 (second series), hits give low values",0.984
same,normalized growth,"locus YLR342W, strain FKS1, hits give low values",1.01
same,normalized growth,"locus YLR357W, strain rsc2, hits give low values",1.03
same,normalized growth,"locus YLR370C, strain arc18, hits give low values",1.02
same,normalized growth,"locus YLR371W, strain rom2, hits give low values",0.963
same,normalized growth,"locus YLR384C, strain iki3, hits give low values",0.998
same,normalized growth,"locus YLR418C, strain cdc73, hits give low values",0.936
same,normalized growth,"locus YML016C, strain PPZ1, hits give low values",0.997
same,normalized growth,"locus YML032C, strain rad52, hits give low values",0.935
same,normalized growth,"locus YML120C, strain ndi1, hits give low values",0.998
same,normalized growth,"locus YML124C, strain tub3, hits give low values",1.01
same,normalized growth,"locus YMR058W, strain fet3, hits give low values",0.98
same,normalized growth,"locus YMR078C, strain ctf18, hits give low values",0.988
same,normalized growth,"locus YMR125W, strain sto1, hits give low values",1.05
same,normalized growth,"locus YMR129W, hits give low values",0.999
same,normalized growth,"locus YMR205C, strain PFK2, hits give low values",1.03
same,normalized growth,"locus YMR223W, strain ubp8, hits give low values",0.968
same,normalized growth,"locus YMR231W, strain pep5, hits give low values",0.999
same,normalized growth,"locus YMR263W, strain SAP30, hits give low values",0.982
same,normalized growth,"locus YMR307W, strain GAS1, hits give low values",0.883
same,normalized growth,"locus YNL067W, strain RPL9B, hits give low values",0.99
same,normalized growth,"locus YNL071W, strain lat1, hits give low values",0.996
same,normalized growth,"locus YNL183C, strain NPR1, hits give low values",0.974
same,normalized growth,"locus YNL209W, strain ssb2, hits give low values",0.988
same,normalized growth,"locus YNL233W, strain BNI4, hits give low values",0.966
same,normalized growth,"locus YNL248C, strain rpa49, hits give low values",0.948
same,normalized growth,"locus YNL250W, strain rad50, hits give low values",1.04
same,normalized growth,"locus YNL271C, strain bni1, hits give low values",1
same,normalized growth,"locus YNL298W, strain CLA4, hits give low values",1.02
same,normalized growth,"locus YNL307C, strain MCK1, hits give low values",1.01
same,normalized growth,"locus YNL322C, strain KRE1 (second series), hits give low values",1.02
same,normalized growth,"locus YNR049C, strain mso1, hits give low values",1.01
same,normalized growth,"locus YNR052C, strain pop2, hits give low values",0.961
same,normalized growth,"locus YOL012C, strain htz1",1.1
same,normalized growth,"locus YOL147C, strain pex11, hits give low values",0.994
same,normalized growth,"locus YOR001W, strain rrp6, hits give low values",0.983
same,normalized growth,"locus YOR061W, strain CKA2, hits give low values",1
same,normalized growth,"locus YOR069W, strain VPS5, hits give low values",0.999
same,normalized growth,"locus YOR070C, strain gyp1, hits give low values",1.02
same,normalized growth,"locus YOR080W, strain dia2, hits give low values",0.996
same,normalized growth,"locus YOR083W, strain WHI5, hits give low values",0.999
same,normalized growth,"locus YOR106W, strain vam3, hits give low values",0.965
same,normalized growth,"locus YOR136W, strain idh2, hits give low values",1.01
same,normalized growth,"locus YOR144C, strain elg1, hits give low values",0.998
same,normalized growth,"locus YOR184W, strain ser1, hits give low values",0.946
same,normalized growth,"locus YOR231W, strain MKK1, hits give low values",1.09
same,normalized growth,"locus YOR265W, strain rbl2, hits give low values",0.996
same,normalized growth,"locus YOR270C, strain vph1, hits give low values",0.772 (active)
same,normalized growth,"locus YOR290C, strain snf2, hits give low values",0.967
same,normalized growth,"locus YOR316C, strain cot1, hits give low values",1.02
same,normalized growth,"locus YPL051W, strain arl3, hits give low values",0.891 (active)
same,normalized growth,"locus YPL078C, strain atp4, hits give low values",0.96
same,normalized growth,"locus YPL106C, strain sse1, hits give low values",0.974
same,normalized growth,"locus YPL240C, strain hsp82, hits give low values",1
same,normalized growth,"locus YPL256C, strain CLN2, hits give low values",1.09
same,normalized growth,"locus YPR119W, strain clb2, hits give low values",1
same,normalized growth,"locus YPR141C, strain kar3, hits give low values",1.03
same,normalized growth,"locus YPR163C, strain tif3, hits give low values",1
same,normalized growth,"locus YPR167C, strain met16, hits give low values",0.998
same,normalized growth,"strain wtn01, hits give low values",0.97
